This is a sample that favours compounds with a hit; in the whole collection about 4.9% have one here.
HSF1 inhib: HSF1 inhibitors in luciferase reporter cells, primary screen, cell-based, NIH3T3, luminescence; 300,000 tested, 0.77% active; activity change, negative = inhibition, % at 7.5 µM (by protocol); AID 2098, 2009; NIH3T3-HGL HSE-luciferase, MG132-induced, luminescence 8 h; stronger effect = lower value;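 active = more than half of replicate wells show activity change below -50%, luminescence cut by over half; inconclusive = some wells, but at most half, below -50%; inactive = no replicate well below -50%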;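 also: luciferase reports HSF-1 transcriptional activity via heat shock element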
Platelet DG rel: inhibitors of platelet dense granule secretion, primary screen, cell-based, MLPCN, human platelets; inhibition, %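 (compounds screened at 7.5 µM in platelet-rich plasma)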; AID 1663, 2009; 300,000 tested, 0.22% active; human platelet-rich plasma, SFLLRN dense granule ATP release, luminescence;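 active = mean replicate score, as percent of positive control, at or above 50; inconclusive = mean below 50 but at least one replicate at or above 50; inactive = mean and every replicate below 50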
MPTP block: mitochondrial permeability transition pore inhibitors, primary screen, biochemical, isolated mouse mitochondria, absorbance; Ca2+ swelling absorbance, 30 min; inhibition, % at 10 µM; 360,000 tested, 1.4% active;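 active = inhibition of 50% or more, scaled per plate between neutral and stimulator controls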
HSP90 refold inh: HSP90 inhibitors, primary screen, cell lysate, luminescence | AID 1789, 2009 | Rabbit reticulocyte lysate, luciferase refolding luminescence, 3 h | 290,000 tested, 0.91% active | inhibition, % at 5.6 µM | Heat shock protein HSP 90 (rabbit reticulocyte lysate; luciferase refolding);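 active = inhibition above the screen-wide mean plus 3 SD, computed separately per campaign, cut at about 16% in these data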;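 also: inhibitors lower the luminescence because luciferase stays unfolded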
HSF1 activator: HSF-1 activators, primary screen, NIH3T3-HGL cells, MG132 stress, luminescence, single point; NIH3T3-HGL HSF-1 luciferase reporter, 8 h; 100% = twice DMSO control signal; activation, % at 9 µM; 300,000 tested, 1.7% active; AID 504408, 2011;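 active = mean replicate activation of at least 50% with a set share of replicates each reaching 50%; inconclusive = only one of those two conditions met; inactive = mean below 50% and too few replicates reaching it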
dFosB activator: activators of delta FosB homodimer, primary screen, biochemical, fluorescence polarization, TAMRA-CDK5 oligo, single point; 340,000 tested, 0.99% active; purified delta FosB; percent of positive-control signal above neutral wells; activation, % at 25 µM;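 active = mean activation above about 17%, with every replicate also reaching it, limit read from the data, passing the limit was not always enough; inconclusive = only one of the two conditions met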
Target sequence (P13346 whole entry, looked up): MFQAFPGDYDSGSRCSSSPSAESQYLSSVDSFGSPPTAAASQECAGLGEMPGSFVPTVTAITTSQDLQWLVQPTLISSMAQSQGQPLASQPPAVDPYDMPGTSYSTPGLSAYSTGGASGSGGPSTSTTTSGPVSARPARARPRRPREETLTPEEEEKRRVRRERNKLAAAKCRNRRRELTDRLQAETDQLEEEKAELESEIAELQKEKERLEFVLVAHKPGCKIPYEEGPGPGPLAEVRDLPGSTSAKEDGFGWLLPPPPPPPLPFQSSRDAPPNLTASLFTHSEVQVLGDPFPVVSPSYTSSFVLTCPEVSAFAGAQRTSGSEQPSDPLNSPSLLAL
MPTP counter: fluorescence retest of MPTP screen hits in isolated mitochondria, single concentration | AID 624504, 2012 | membrane potential, Rhodamine 123 fluorescence | 5,000 tested, 78% active | inhibition, % at 10 µM | shares compounds with MPTP block; in the data active = inhibition above about 22%
MPTP abs DR: mitochondrial permeability transition pore inhibitors, dose response, biochemical, absorbance, uHTS hits | 780 tested, 58% active | isolated mitochondria swelling | IC50, µM | shares compounds with MPTP block; in the data active = IC50 below about 20 µM
MPTP cs DR: fluorescent counter-screen in isolated mitochondria, dose response, counter-screen for MPTP inhibitor project, biochemical, fluorescence, uHTS hits; shares compounds with MPTP block; isolated mitochondria counterscreen, fluorescence read-out; IC50, µM; 780 tested, 49% active; AID 651564, 2012; in the data active = IC50 below about 80 µM
Of the large screens only hits and unclear results are named; the others gave an inactive call (follow-up assays come after a bar, where shown).

Cc1cnc(NC(=O)Cc2ccc(Br)cc2)s1	none
CC(C)(C)c1ccccc1OCCCCCNCCO	MPTP block 90.0 | MPTP counter inactive | MPTP abs DR 7.88 | MPTP cs DR inactive
Cn1ccnc1COc1ccc(/C=N/O)cc1	none
CCOC(=O)c1nc(C)nc(Sc2n[nH]c(-c3cc(C(F)(F)F)cc(C(F)(F)F)c3)n2)c1C	MPTP block 65 | MPTP counter 72
Cc1cc(-c2ccccc2)n2nc(N)nc2n1	none
CCOC(=O)c1ccc(NC(=S)Nc2ccccc2)cc1	MPTP block 87.8 | MPTP counter 95.4
N=c1n(Cc2ccccc2)c2ccccc2n1CC(O)COc1ccc(Cl)cc1Cl (stereo unspecified)	MPTP block 74, dFosB activator 30 | MPTP counter inactive
Cn1c(/C=N/Nc2nc3ccccc3[nH]2)nc2ccccc21	none
COc1ccc(-n2nnnc2C2(C)CCC(=O)N2Cc2ccccc2)cc1 (stereo unspecified)	none (no result: HSF1 inhib, Platelet DG rel, HSP90 refold inh, HSF1 activator, dFosB activator)
CN(Cc1nccn1C)C(=O)c1cc(COc2ccc3ncccc3c2)on1	MPTP block 69.5 | MPTP counter inactive | MPTP abs DR 19 | MPTP cs DR 46
Cc1cccc(C(=O)NC(=S)NNC(=O)COc2c(C)cccc2C)c1	MPTP block 87 | MPTP counter inactive | MPTP abs DR 6.7 | MPTP cs DR 39
Cc1cc(Nc2ccc([N+](=O)[O-])cc2)nc2ccccc12	MPTP block 75.7 | MPTP counter 58.5
CN(C(=O)c1ccc(Br)o1)C1CCCCC1	none
COc1ccc(CNCC(O)(c2ccc(F)cc2)c2ccc(F)cc2)cc1	MPTP block 72.9 | MPTP counter inactive | MPTP abs DR 6.58 | MPTP cs DR 19.9
CCCCCCCCCCCCC/C=C/[C@@H](O)[C@@H](N)CO	MPTP block 98 (no result: HSP90 refold inh) | MPTP counter inactive
CCC(Sc1nc2ccncc2[nH]1)C(=O)Nc1cc(Cl)ccc1C (stereo unspecified)	none
CCN1/C(=C/c2sc(-c3ccccc3C)c[n+]2C)Sc2ccccc21	MPTP block 95.0 | MPTP counter 107.3
N#CNC(=Nc1cccc(F)c1)SCc1cccc(F)c1	MPTP block 84.0 | MPTP counter 73.8
Cc1ccc2nc(-c3ccc(N4C(=O)CC(N5CCN(CCO)CC5)C4=O)cc3)sc2c1 (stereo unspecified)	MPTP block 94 | MPTP counter inactive | MPTP abs DR 19 | MPTP cs DR inactive
C=CCc1cccc(/C=N/NC(=O)CNc2ccccc2)c1O	none
Oc1ccc(Nc2nc(NCC3CCCO3)c3ccccc3n2)cc1 (stereo unspecified)	none
CCCCNC(=O)C(NC(=O)c1ccc(-c2ccccc2)cc1)C(=O)c1ccccc1 (stereo unspecified)	none (no result: HSF1 inhib, Platelet DG rel, HSP90 refold inh, HSF1 activator, dFosB activator)
CCCCC(NC(=O)Cc1c(C)c2cc3c(-c4ccccc4)coc3c(C)c2oc1=O)C(=O)O (stereo unspecified)	none
CC(=O)Nc1ccc(NC(=O)C2CC(=O)Nc3nc4ccccc4n32)cc1 (stereo unspecified)	none
Nc1nnc(CC(=O)N/N=C/c2ccc(-c3ccc(F)cc3)o2)s1	none (no result: dFosB activator)
COC(=O)CCC(NC(=O)c1cc(-c2ccc3c(c2)OCCO3)oc1C)C(=O)OC (stereo unspecified)	none
c1ccc(CCNc2ncnc3sccc23)nc1	MPTP block 61 | MPTP counter inactive | MPTP abs DR inactive | MPTP cs DR 52
O=C1/C(=C/c2cccs2)SC(=S)N1c1cccc(O)c1	none
Cc1ccc(SCc2nc3ccccc3n2CC(=O)Nc2ccc(Cl)cc2)cc1	MPTP block 87 | MPTP counter 87
O=C(COC(=O)/C=C/c1ccc([N+](=O)[O-])cc1)NCC1CCCCC1	none (no result: HSF1 inhib, Platelet DG rel, HSP90 refold inh, HSF1 activator)
O=C1NC(=S)/C(=C\c2ccc(-c3ccccc3Cl)o2)S1	MPTP block 91.3 | MPTP counter 37.4
Cc1noc(C)c1C(=O)N1CCCC(C)(C(=O)NS(=O)(=O)C2CC2)C1 (stereo unspecified)	none (no result: HSF1 inhib, Platelet DG rel, HSP90 refold inh, HSF1 activator, dFosB activator)
S=C(NCC1CCCCC1)Nc1ccc(Oc2ccccc2)cc1	MPTP block 86 | MPTP counter 86
CCOC(=O)c1cc(CC)sc1/N=C/C1=C(O)CC(C)(C)CC1=O	none
COc1ccc(C)cc1S(=O)(=O)NC(C)C(=O)Nc1ccc2c(c1)OCO2 (stereo unspecified)	none
CC(=O)c1ccc(Nc2nc3ccccc3nc2NS(=O)(=O)c2cccs2)cc1	MPTP block 83 | MPTP counter 32
CCCCCCc1cc2cc(C(=O)NCc3ccccc3)c(=N)oc2cc1O	MPTP block 86.5 | MPTP counter 73.7
Nc1cc(-c2nn[nH]n2)ccc1F	none
COc1ccc(/C=C2/C(=O)N(c3nc4ccccc4s3)N=C2CSc2ccc(Cl)cc2)cc1	MPTP block 91.1 | MPTP counter 56.5
CCC(C(=O)Nc1ccc(OC)c(Cl)c1)c1ccccc1 (stereo unspecified)	none
CN1CCN(c2ncnc3c2sc2nc(N4CCOCC4)c4c(c23)CCC4)CC1	none (no result: HSF1 inhib, Platelet DG rel, MPTP block, HSF1 activator, dFosB activator)
O=C(C1CC1)N1N=C(c2ccc(Cl)cc2)CC1(O)C(F)(F)F (stereo unspecified)	none
COc1cc(CNCCNC(=O)c2nonc2N)ccc1OCc1ccc(Cl)cc1	MPTP block 83 | MPTP counter 28
Cn1ncc2c(N3CCN(c4ccc(Cl)c(Cl)c4)CC3)ncnc21	MPTP block 88 | MPTP counter 99
Cc1ccc([N+](=O)[O-])cc1NC(=O)C(Sc1ccccc1)c1ccccc1 (stereo unspecified)	MPTP block 94.3 | MPTP counter 78.8
COC(=O)c1ccc2c(c1)C(=O)/C(=C/c1ccc(C)cc1)O2	none
CC(C)Cn1c(/C=N/Nc2nc3ccccc3[nH]2)nc2ccccc21	MPTP block 99.7 | MPTP counter 74.0
Cc1ccc(S(=O)(=O)N2CCCC(C(=O)Nc3ccc(C(=O)O)cc3)C2)cc1Cl (stereo unspecified)	none
Cc1cc2nc(CSc3ccccc3)cc(=O)n2[nH]1	none
CN(C)S(=O)(=O)c1cccc(NC(=O)CNc2cccc(S(=O)(=O)N3CCCCC3)c2)c1	none (no result: HSF1 inhib, Platelet DG rel, HSP90 refold inh, HSF1 activator, dFosB activator)
COCCCNC(=S)N1CCN(c2nc(-c3ccc(Cl)cc3)cs2)CC1	MPTP block 76 (no result: HSF1 inhib, Platelet DG rel, HSP90 refold inh, HSF1 activator, dFosB activator) | MPTP counter 78
